According to PubChem BioAssay (Tox21):
Results filed as inconclusive are left out. Entries that show only a call come without a potency. The source made the active and inactive calls. Calls follow the shape of the full dose curve.

Molecular target: Muscarinic acetylcholine receptor M1 (Homo sapiens) (UniProt P11229)
Experiment: Cholinergic receptor muscarinic 1 (CHRM1) small molecule antagonists, cell-based qHTS assay (AID 1963588); also: nearly all actives have a fitted effect of over 40% in size
Details: CHRM1-CHO antagonist mode, calcium flux fluorescence; series mostly up to 61.5 µM
Procedure, shortened: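 CHRM1-CHO calcium-flux assay, antagonist mode. Cells were seeded 18 h, dye-loaded 1 h at 37 C and given compound for 5 min at RT, then acetylcholine was added at 50nM. FDSS fluorescence was read 3 min; 15 concentrations, three runs.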
Potency is read from the fitted curve at half-maximal effect.

Sequence of Muscarinic acetylcholine receptor M1 (Homo sapiens) (P11229 whole entry, looked up): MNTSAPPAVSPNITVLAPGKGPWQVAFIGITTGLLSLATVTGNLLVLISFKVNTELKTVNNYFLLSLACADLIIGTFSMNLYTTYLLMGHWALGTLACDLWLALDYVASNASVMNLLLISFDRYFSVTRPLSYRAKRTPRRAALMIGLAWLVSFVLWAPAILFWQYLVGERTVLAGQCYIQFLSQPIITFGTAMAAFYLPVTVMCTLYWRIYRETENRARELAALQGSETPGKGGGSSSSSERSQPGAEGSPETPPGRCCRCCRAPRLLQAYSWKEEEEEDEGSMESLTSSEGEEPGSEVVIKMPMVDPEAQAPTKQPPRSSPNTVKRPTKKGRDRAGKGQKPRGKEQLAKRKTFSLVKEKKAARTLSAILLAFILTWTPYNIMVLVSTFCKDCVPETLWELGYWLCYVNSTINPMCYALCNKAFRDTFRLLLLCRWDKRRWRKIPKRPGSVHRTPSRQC

| SMILES | Potency |
| --- | --- |
| Nc1nc(N)c(N)c(N)n1 | inactive |
| CCOP(=S)(NC(C)C)Oc1ccccc1C(=O)OC(C)C (stereo not drawn) | inactive |
| COC(=O)C(C)N(C(=O)c1ccco1)c1c(C)cccc1C (stereo not drawn) | inactive |
| CCOP(=O)(OCC)Oc1nc(Cl)c(Cl)cc1Cl | inactive |
| O=c1ssc(Cl)c1Cl | inactive |
| Nc1ccc(Cl)cc1C(=O)c1ccccc1 | inactive |
| CCCN(CCC)c1c([N+](=O)[O-])cc(C(F)(F)F)cc1[N+](=O)[O-] | inactive |
| CNC(=O)N(C)c1nc2ccccc2s1 | inactive |
| CC(C)(O)c1cnn2c(-c3ccc(F)c(-c4c(F)cccc4C#N)c3)cnc2n1 | inactive |
| CCOc1cc(C(C)(C)C)ccc1C1COC(c2c(F)cccc2F)=N1 (stereo not drawn) | inactive |
| CC(C)(C)C(O)/C(=C\c1ccc(Cl)cc1Cl)n1cncn1 (stereo not drawn) | inactive |
| NC1CCC(CC2CCC(N)CC2)CC1 (stereo not drawn) | inactive |
| CCCN(CC1CC1)c1c([N+](=O)[O-])cc(C(F)(F)F)cc1[N+](=O)[O-] | inactive |
| OCC(c1ccc(Cl)cc1)c1ccc(Cl)cc1 | 42.1 µM (active) |
| COC(C)(C)CCC[C@H](C)C/C=C/C(C)=C/C(=O)OC(C)C | inactive |
| O=[N+]([O-])c1cc(C(F)(F)F)cc([N+](=O)[O-])c1Cl | inactive |
| c1cc(OCC2CO2)ccc1Cc1ccc(OCC2CO2)cc1 (stereo not drawn) | inactive |
| Cc1cc(C2CC2)nc(Nc2ccccc2)n1 | 14.9 µM (active) |
| NNC(N)=O | inactive |
| Fc1ccc(Oc2ccnc3cc(Cl)cc(Cl)c23)cc1 | inactive |
| O=C1C(I)=CC(=C(c2cc(I)c(O)c(I)c2)c2ccccc2C(=O)O)C=C1I | inactive |
| O=NN1CCNCC1 | inactive |
| Oc1ccc([C@H]2CNCc3c2ccc(O)c3O)cc1O | inactive |
| CCC1(CC)C(=O)N=C(O)NC1=O | inactive |
| CCCCN(CCCC)C(=S)S | inactive |
| NS(=O)(=O)C(F)(F)C(F)(F)C(F)(F)C(F)(F)C(F)(F)C(F)(F)C(F)(F)C(F)(F)F | inactive |
| OC(c1ccc(Cl)cc1)(c1ccc(Cl)cc1)C(Cl)(Cl)Cl | 26.5 µM (active) |
| CC(C)(c1ccccc1)c1ccc(O)cc1 | inactive |
| Brc1ccc(Oc2ccc(Br)cc2Br)c(Br)c1 | inactive |
| CCOC(=O)CCN(SN(C)C(=O)Oc1cccc2c1OC(C)(C)C2)C(C)C | inactive |

Molecular target: Muscarinic acetylcholine receptor M1 (Homo sapiens) (UniProt P11229)
Experiment: Cholinergic receptor muscarinic 1 (CHRM1) small molecule agonists, cell-based qHTS assay (AID 1963589); also: nearly all actives have a fitted effect of over 35% in size
Details: CHRM1-CHO cells, agonist mode, calcium flux fluorescence; series mostly up to 76.8 µM
Procedure, shortened: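 Each compound was tested at 15 concentrations across three independent runs on dye-loaded CHO cells stably expressing human CHRM1, reading intracellular calcium fluorescence kinetically at 1 sec intervals.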

| SMILES | Potency |
| --- | --- |
| Nc1nc(N)c(N)c(N)n1 | 55.2 µM (active) |
| CCOP(=S)(NC(C)C)Oc1ccccc1C(=O)OC(C)C (stereo not drawn) | inactive |
| COC(=O)C(C)N(C(=O)c1ccco1)c1c(C)cccc1C (stereo not drawn) | inactive |
| CCOP(=O)(OCC)Oc1nc(Cl)c(Cl)cc1Cl | inactive |
| O=c1ssc(Cl)c1Cl | inactive |
| Nc1ccc(Cl)cc1C(=O)c1ccccc1 | inactive |
| CCCN(CCC)c1c([N+](=O)[O-])cc(C(F)(F)F)cc1[N+](=O)[O-] | inactive |
| CC(C)(O)c1cnn2c(-c3ccc(F)c(-c4c(F)cccc4C#N)c3)cnc2n1 | inactive |
| CCOc1cc(C(C)(C)C)ccc1C1COC(c2c(F)cccc2F)=N1 (stereo not drawn) | inactive |
| NC1CCC(CC2CCC(N)CC2)CC1 (stereo not drawn) | inactive |
| O=[N+]([O-])c1ccc(Oc2ccc(C(F)(F)F)cc2[N+](=O)[O-])cc1 | inactive |
| CCCN(CC1CC1)c1c([N+](=O)[O-])cc(C(F)(F)F)cc1[N+](=O)[O-] | inactive |
| COC(C)(C)CCC[C@H](C)C/C=C/C(C)=C/C(=O)OC(C)C | inactive |
| CCCSP(=S)(OCC)Oc1ccc(Cl)cc1Cl (stereo not drawn) | inactive |
| O=C(N[C@H](c1ccccc1)[C@@H]1CN2CCC1CC2)c1c(Cl)ccc(C(F)(F)F)c1Cl | inactive |
| O=[N+]([O-])c1cc(C(F)(F)F)cc([N+](=O)[O-])c1Cl | inactive |
| c1cc(OCC2CO2)ccc1Cc1ccc(OCC2CO2)cc1 (stereo not drawn) | inactive |

| SMILES | Potency |
| --- | --- |
| Cc1cc(C2CC2)nc(Nc2ccccc2)n1 | inactive |
| NNC(N)=O | inactive |
| CN1CCc2cc3c(cc2C1O)OCO3 (stereo not drawn) | inactive |
| Fc1ccc(Oc2ccnc3cc(Cl)cc(Cl)c23)cc1 | inactive |
| O=C1C(I)=CC(=C(c2cc(I)c(O)c(I)c2)c2ccccc2C(=O)O)C=C1I | inactive |
| Oc1ccc([C@H]2CNCc3c2ccc(O)c3O)cc1O | inactive |
| CCC1(CC)C(=O)N=C(O)NC1=O | inactive |
| CCCCN(CCCC)C(=S)S | inactive |
| NS(=O)(=O)C(F)(F)C(F)(F)C(F)(F)C(F)(F)C(F)(F)C(F)(F)C(F)(F)C(F)(F)F | 0.0022 µM (active) |
| CSC(=O)c1c(C(F)F)nc(C(F)(F)F)c(C(=O)SC)c1CC(C)C | inactive |
| CCOP(=S)(Oc1ccc([N+](=O)[O-])cc1)c1ccccc1 (stereo not drawn) | inactive |
| OC(c1ccc(Cl)cc1)(c1ccc(Cl)cc1)C(Cl)(Cl)Cl | inactive |
| CC(C)(c1ccccc1)c1ccc(O)cc1 | inactive |
| O=C1NCN(c2ccccc2)C12CCN(CCCOc1ccc(F)cc1)CC2 | 4.77 µM (active) |
| Brc1ccc(Oc2ccc(Br)cc2Br)c(Br)c1 | inactive |
| CCOC(=O)CCN(SN(C)C(=O)Oc1cccc2c1OC(C)(C)C2)C(C)C | inactive |
